HPGD block: HPGD (human) dehydrogenase inhibition | P15428 | Potency, µM, without a hit: at the highest dose activity change, negative = inhibition, usual class: inhibitors | purified HPGD, NADH fluorescence kinetic, PGE2 substrate | hit rate 4.3% among 150,000; also: potency is read from the fitted curve at half-maximal effect
Target sequence (P15428 whole entry, looked up): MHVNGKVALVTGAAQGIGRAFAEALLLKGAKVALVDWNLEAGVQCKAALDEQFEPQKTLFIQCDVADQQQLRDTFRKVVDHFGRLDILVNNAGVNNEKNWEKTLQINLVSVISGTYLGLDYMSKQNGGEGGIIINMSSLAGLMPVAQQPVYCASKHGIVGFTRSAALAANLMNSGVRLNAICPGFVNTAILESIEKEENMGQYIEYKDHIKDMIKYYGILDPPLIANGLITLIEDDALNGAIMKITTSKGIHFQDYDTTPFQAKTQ
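20 nM HPGD preincubated 15 min at room temperature with compound in 50 mM Tris-HCl pH 8, 0.01% Tween 20. Started with 1 mM NAD+ and 30 uM prostaglandin E2; NADH fluorescence (360/450 nm) read 5 times over 30-s intervals, last minus first.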
PNC assembly inh: blocks assembly of the perinucleolar compartment. PC3M PTB-GFP, PNC prevalence imaging, 16 h; hits give low values. activity change (PNC), negative = inhibition, % at 10 µM. hit rate 3.1% among 140,000;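 active = readout at or below -70, meaning at least 70% loss of cells showing the perinucleolar compartment, a nuclear body marking cancer cells; inconclusive = readout between -30 and a set limit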;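 also: plate controls were DMSO wells for no effect and camptothecin positive control wells for full effect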
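PC3M cells stably expressing PTB-GFP, 750–1000 cells/well, treated 16 h at 37 °C with compound (23 nl of library stock), in duplicate. After paraformaldehyde fixation and Hoechst stain, imaged at 20x; PNC prevalence scored by image analysis.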
ALDH1A1 inh: inhibitors of human aldehyde dehydrogenase 1A1. P00352. Purified ALDH1A1, NADH fluorescence, propionaldehyde substrate. Potency, µM (doses to about 75.3 µM), without a hit: at the top dose activity, negative = inhibition, usual class: inhibitors. hit rate 7.3% among 220,000. AID 1030;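 also: potency is read from the fitted curve at half-maximal effect; plate controls were no enzyme wells and a reference inhibitor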
* = called active by the depositor; ? = inconclusive; nt = not tested or not shown; [ ] = remark or other dose. Hits are enriched below; roughly 11% of the tested compounds scored in any of these assays. Unless noted, calls follow the shape of the dose curve; as a rule, active = well fitted inhibition curve with a large enough effect (not every such curve was filed as active); inconclusive = small, poorly fitted or top-dose-only effect, or another doubt; inactive = no such curve, though single readings can be large or run the other way. Unless noted, % is scaled to controls: 0 for no effect and ±100 for the full control effect.

SMILES | HPGD block | PNC assembly inh | ALDH1A1 inh
O=C(CN1C(=O)c2ccccc2C1=O)Nc1nc(-c2cccc([N+](=O)[O-])c2)cs1 | -10% | 33 | -2%
O=C1CC(C(=O)NC2CCCCC2)C2(CCCCC2)O1 (stereo unspecified) | nt | nt | 4%
CCOc1ccccc1NC(=O)c1ccc([N+](=O)[O-])cc1 | nt | nt | 12%
CN(C)c1cccc(NC(=O)CCc2ccccc2)c1 | -23% | 12 | ?
COC(=O)C/C=C\[C@@H](C)[C@@H](/C=N\OC[C@@H](C)[C@H](OCc1ccccc1)C(C)C)OC | nt | nt | -2%[13.5 µM]
CC1=C(C(=O)Nc2ccc(Cl)cc2)C(c2ccncc2)C(C#N)=C(SCC(N)=O)N1 (stereo unspecified) | -17% | 18 | ?
Fc1ccc(CSc2nncn2NCc2ccc3c(c2)OCO3)cc1 | -3% | ? | -2%
O=C(c1ccco1)N1CCC2(CCCN(c3ncccn3)C2)CC1 | -14% | nt | ?
Cc1cc(-c2n[nH]c(=S)n2/N=C/c2ccc(C)s2)n[nH]1 | 25µM* | 18 | -10%
O=C(Cc1cccc2ccccc12)Nc1nnc(-c2cccc([N+](=O)[O-])c2)s1 | -11% | 2 | 7%
COC(=O)C1=C(C)N=C2SC(C#N)=C(N)N2C1c1ccc(OCc2ccccc2)cc1 (stereo unspecified) | -22% | -27 | ?
Cc1nc2ccc(NC(=S)NCc3ccccc3)cc2nc1C | nt | nt | -4%
COc1ccc(CCNC(=O)CC2SC(=NCCc3ccccc3)NC2=O)cc1 (stereo unspecified) | -8% | 6 | 28µM*
O=C(OC1CCOC1=O)c1ccc(Cl)c(S(=O)(=O)N2CCCCC2)c1 (stereo unspecified) | nt | nt | -3%
Cc1cc(C)nc(SCc2nnc(SCc3ccccc3Cl)o2)n1 | ? | 23 | -4%
S=c1cnc2ccccc2[nH]1 | nt | nt | 3.2µM*
CC(C)n1c(N2CCN(CC(=O)NCc3cccs3)CC2)nc2ccccc21 | -11% | 15 | 10µM*
O=C(c1cnn(-c2nc3ccccc3s2)c1)c1ccccc1O | ? | -4 | 5%
CCCn1c(-c2ccc(F)cc2)nc2c(NC(C)CN(C)C)nc(C)nc21 (stereo unspecified) | -27% | nt | ?
O=C(NCc1ccccc1)c1ccc(Br)o1 | 13µM* | -5 | 0%
O=C(c1ccco1)N1CCN(C(c2ccccc2)c2nnnn2C2CCCC2)CC1 (stereo unspecified) | -7% | -3 | ?
Cc1ccc2c(N)c(C(=O)N(c3ccccc3)c3ccccc3)sc2n1 | -15% | ? | ?
CC(=O)c1ccc(-n2c(-c3cc(-c4ccco4)[nH]n3)n[nH]c2=S)cc1 | 5.6µM* | 30 | -9%
COCC(=O)N1CCC2(CCCN(Cc3nccs3)C2)CC1 | 0% | nt | 15%
CC(C)CNC(=O)c1cccc(NC(=O)c2ccc(Cl)c([N+](=O)[O-])c2)c1 | -22% | -89* | 2%
SMILES | HPGD block | PNC assembly inh | ALDH1A1 inh
Cc1ccccc1C(=O)c1c[nH]c(C(=O)NCc2cccs2)c1 | -18% | 39 | ?
Cn1cc(CC(=O)NCCCN2CCCC2=O)c2ccccc21 | -13% | 60 | -3%
Cn1c2c(c(=O)n(C)c1=O)C(C(F)(F)F)(C(F)(F)F)N=C(C1CCCCC1)N2 | -1% | -93* | 7%
CCN(C(=O)COC(=O)c1cc(-c2cccc3ccccc23)nc2ccccc12)C1CCS(=O)(=O)C1 (stereo unspecified) | ? | 132 | ?
O=C(Cn1cnc2ccccc21)OCC(=O)N1CCCc2ccccc21 | -4% | -19 | 14µM*
O=S(=O)(Nc1nc2ccccc2s1)c1cnc(Cl)c(Br)c1 | nt | nt | 20µM*
COc1cccc(CC2CC(=O)N(c3ccc4c(C)cc(=O)oc4c3)C2=O)c1 (stereo unspecified) | nt | nt | 1.4µM*
FC(F)(F)c1ccc(N2CCN(c3ncnc4c3nnn4Cc3ccccc3Cl)CC2)cc1 | ? | 4 | ?
C[N+](C)(C)CCN[N@@+]1(C)CCCc2ccccc21 | ? | nt | -12%[13.5 µM]
CC(Sc1nc(-c2ccccc2)cc(C(F)(F)F)n1)C(=O)N1CCCCC1 (stereo unspecified) | 7.1µM* | 64 | -10%
N#CCSc1ncnc2c1cnn2CCO | -9% | -12 | 0%

Bioassay records from PubChem.
